Shown are actives, neighbours in structure and some others; about 11% of the full set was active somewhere.
HCV inh = blocks hepatitis C virus | Huh7.5.1 HCVcc-Cre infection, luciferase reporter, 44 h | Potency, µM (titrated, usually from 41.8 µM), for inactives: at the top dose activity change, negative = inhibition, actives largely listed as inhibitors | 3.4% of 340,000 active
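Infectious HCV cell culture screen: compound-treated cells (1,000/well, pre-plated 4 h) are infected with HCVcc-Cre at roughly 0.5 moi and grown 44 h. Infection is quantified by luciferase signal after 15 min substrate incubation at room temperature.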
Pf growth 96h = P. falciparum growth inhibition at 96 hour, primary screen for plastid delayed-death inhibitors | Potency, µM (top dose mostly 28.7 µM), inactives show at the top dose activity change, negative = inhibition, usual class: inhibitors | P. falciparum luciferase reporter growth, 96 h | 6.9% of 320,000 active
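P. falciparum expressing integrated firefly luciferase, in erythrocytes at 2% hematocrit, 0.05% parasitemia, incubated with compounds 96 h at 37 C, 5% CO2. Growth inhibition read as loss of luminescence; two-generation exposure targets delayed-death apicoplast inhibitors.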
Pf growth 48h = P. falciparum growth inhibition at 48 hours (one generation); P. falciparum luciferase growth in erythrocytes, 48 h; Potency, µM (doses to about 28.7 µM), for the others: at the highest dose activity change, negative = inhibition, actives largely listed as inhibitors; 5.9% of 310,000 active
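A one-generation exposure of luciferase-tagged malaria parasites in RPMI 1640/Albumax erythrocyte culture, 37 C and 5% CO2. Inhibition is inferred from decreased luminescence after adding detection reagent.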
AMA1-RON2 inh = inhibitors of Plasmodium falciparum AMA1-RON2 interaction | AlphaScreen AMA1-biotinylated RON2 peptide binding | Potency, µM (titrated, usually from 58.2 µM), for the others: at the highest dose activity change, negative = inhibition, most hits filed as inhibitors | 0.2% of 360,000 active | AID 720542;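 note: 0% = vehicle wells and -100% = peptide control; nearly all actives have a fitted effect of over 45% in size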
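AMA1 (3D7) with his tag at 25 nM final met compounds first, then biotinylated RON2 peptide at 25 nM; detection used donor plus acceptor beads, 10 µg/mL apiece, read by AlphaScreen after 30 min at room temperature.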
Active calls of the source: *; [ ] = dose if it differs, or a comment. Calls come from the whole dose curve; as a rule, active = well fitted curve in the direction sought with a large enough effect; inconclusive = small, poorly fitted or top-dose-only effect, or another doubt; inactive = no such curve, though single readings can be large; an effect the other way counts as inactive or inconclusive. Unless noted, % is set by controls: 0 for no effect and ±100 for the full control effect; potency is the fitted concentration of half-maximal effect.

For CCOC(=O)c1sc(NC(=O)c2c(C)nn(Cc3ccccc3)c2C)cc1C the results were HCV inh 17.8µM*, Pf growth 96h 0.7%, Pf growth 48h 9.28µM* and AMA1-RON2 inh -12.0%.
Screening O=C(NCc1ccc2c(c1)OCO2)c1ccc(CSCc2ccc(Cl)cc2)o1 returned HCV inh 6.4%, Pf growth 96h -57.1%, Pf growth 48h 3.6% and AMA1-RON2 inh -11.2%[2.32 µM].
CCOC(=O)c1sc(NC(=O)c2ccccc2)cc1C was read as HCV inh inconclusive, Pf growth 96h inconclusive and AMA1-RON2 inh 12.2%.
`CC(=O)Nc1ccc(S(=O)(=O)NCCC(=O)NCc2ccco2)cc1` gave AMA1-RON2 inh -2.9%.
For Clc1ccc(CNc2ccc(CNc3ncn[nH]3)cc2)c(Cl)c1 the results were HCV inh -29.1%, Pf growth 96h -10.7%, Pf growth 48h -9.9% and AMA1-RON2 inh 4.7%.
COc1ccc(-c2cn[nH]c2-c2ccc(OCc3ccc(F)cc3)cc2O)cc1OC was read as HCV inh inconclusive, Pf growth 96h -6.3%, Pf growth 48h 10.4µM* and AMA1-RON2 inh 41.7%.
`O=C(Oc1ccc(Cl)c2cccnc12)N1CCCCC1` gave HCV inh -5.1%, Pf growth 96h 142.0%, Pf growth 48h 47.2% and AMA1-RON2 inh 1.4%.
Screening Cc1ccc(S(=O)(=O)Nc2cccnc2Oc2ccc(Cl)cc2)cc1 returned HCV inh -7.4%, Pf growth 96h inconclusive, Pf growth 48h inconclusive and AMA1-RON2 inh -1.7%.
Screening CCC1CCc2sc(C(=O)NCC(c3ccc(OC)cc3)N3CCCC3)cc2C1 (stereo unspecified) returned HCV inh 10µM*, Pf growth 96h inconclusive, Pf growth 48h 11.7µM* and AMA1-RON2 inh 6.1%.
Screening CC1(C(=O)NCc2ccc(C(F)(F)F)cc2)CCN1C1Cc2ccccc2C1 (stereo unspecified) returned AMA1-RON2 inh -4.7%.
For O=C(Nc1ccc(F)cc1)c1cc(-c2ccncc2)nc2c(Cl)cccc12 the results were HCV inh inconclusive, Pf growth 96h 22.3%, Pf growth 48h 2.08µM* and AMA1-RON2 inh -9.7%.
CCOC(=O)Nc1ccc(S(=O)(=O)Nc2nccc(C)n2)cc1 was read as HCV inh 13.5%, Pf growth 96h 13.5%, Pf growth 48h -12.7% and AMA1-RON2 inh -14.3%.
O=C(N/N=C/c1ccc(O)cc1)c1cc(C23CC4CC(CC(C4)C2)C3)[nH]n1 was read as HCV inh -15.3%, Pf growth 96h -26.8%, Pf growth 48h -25.0% and AMA1-RON2 inh 7.9%.
CCOc1ccccc1N(CC(=O)NC1CCCC1)C(=O)CNC(=O)c1cccs1 was read as HCV inh -1.5%, Pf growth 96h 3.8%, Pf growth 48h -5.0% and AMA1-RON2 inh -2.2%.
`COc1ccc(N(C(=O)c2snc(C(N)=O)c2N)C(C(=O)NCc2ccccc2)c2ccc(F)cc2)c(OC)c1` (stereo unspecified) gave HCV inh inconclusive, Pf growth 96h 24.8%, Pf growth 48h 10.4µM* and AMA1-RON2 inh -14.8%.
Screening c1ccc2c(c1)OCC(CN1CCCCC1)O2 (stereo unspecified) returned Pf growth 96h inconclusive and Pf growth 48h -2.6%.
`CCCc1cc(=O)oc2cc(OCC(=O)NC(Cc3ccc(Cl)cc3)C(=O)O)ccc12` (stereo unspecified) gave HCV inh 0.501µM*, Pf growth 96h -17.5%, Pf growth 48h -0.5% and AMA1-RON2 inh 6.0%.
`CCOC(=O)c1cc(-c2ccccc2)n(CCC(=O)N2CCN(c3ccccn3)CC2)c1C` gave HCV inh 2.5%, Pf growth 96h 13.1µM*, Pf growth 48h inconclusive and AMA1-RON2 inh -14.5%.
Screening O=C(CS(=O)(=O)c1ccccc1)c1cc2ccccc2oc1=O returned HCV inh -14.5%, Pf growth 96h 56.4%, Pf growth 48h 19.8% and AMA1-RON2 inh 3.6%.
`CCCOc1ccc(Cn2c(C)nc([N+](=O)[O-])c2SCC(O)COC)cc1[N+](=O)[O-]` (stereo unspecified) gave HCV inh -17.2%, Pf growth 96h 10.4µM*, Pf growth 48h inconclusive and AMA1-RON2 inh -11.6%.
Screening COc1ccc(Nc2nc(-c3ccncc3)nc3ccccc23)cc1 returned HCV inh 6.31µM*, Pf growth 96h 0.7% and AMA1-RON2 inh 5.7%.
